# Measurements: the supplement of paper PMC3545927
# This is one part of the list. How many sequences the whole screen found active is unknown.
# Molecular target: furin, P09958
# Assay: furin cleavage Z-score vs untreated control; higher = more cleavage, active = 3.5 or more, inactive = 1 or less, 8 variable residues between constant flanks
# Summary of the method: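 The cleavage Z-score was derived for purified furin acting on 8-mer peptides held on magnetic beads and fused to a cDNA oligonucleotide. Digests lasted 7.5, 15 or 30 min at 1:10 enzyme:substrate in 50 mM HEPES pH 7.5 with CaCl2 and NaCl. Sequencing counts of released DNA, log-transformed against furin-free reactions, were lowess-adjusted and scaled by median absolute deviation.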
# furin, P09958, sequence (P09958 whole entry): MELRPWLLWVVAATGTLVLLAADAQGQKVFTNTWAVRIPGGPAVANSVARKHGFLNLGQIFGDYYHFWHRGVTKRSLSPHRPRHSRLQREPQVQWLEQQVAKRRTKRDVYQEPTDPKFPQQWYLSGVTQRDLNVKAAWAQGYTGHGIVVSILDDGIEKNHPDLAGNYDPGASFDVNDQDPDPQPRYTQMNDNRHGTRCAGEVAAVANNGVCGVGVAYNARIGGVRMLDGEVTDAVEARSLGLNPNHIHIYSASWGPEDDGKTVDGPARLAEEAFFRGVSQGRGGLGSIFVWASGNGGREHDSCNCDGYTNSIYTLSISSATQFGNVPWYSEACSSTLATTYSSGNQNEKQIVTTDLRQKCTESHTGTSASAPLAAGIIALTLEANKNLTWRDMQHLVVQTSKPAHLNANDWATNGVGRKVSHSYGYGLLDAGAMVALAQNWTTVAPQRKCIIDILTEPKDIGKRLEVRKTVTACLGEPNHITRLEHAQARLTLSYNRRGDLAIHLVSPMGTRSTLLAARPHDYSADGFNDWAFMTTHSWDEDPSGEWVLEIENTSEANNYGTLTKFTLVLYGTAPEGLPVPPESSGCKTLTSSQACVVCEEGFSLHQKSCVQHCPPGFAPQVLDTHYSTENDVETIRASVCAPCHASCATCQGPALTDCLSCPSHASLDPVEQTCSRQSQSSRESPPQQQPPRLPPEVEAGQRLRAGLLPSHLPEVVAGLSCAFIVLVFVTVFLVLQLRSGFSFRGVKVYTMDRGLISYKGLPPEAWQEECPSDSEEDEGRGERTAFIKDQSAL
Sequence,furin cleavage Z-score (7.5 min),furin cleavage Z-score (15 min),furin cleavage Z-score (30 min)
CARVKRQKISAGNASASA [FS-1939],2.51,3.08,4.8 (active)
CARVKRRIENAGNASASA [FS-2533],4.86 (active),7.07 (active),8.34 (active)
CARVKRFIQEAGNASASA [FS-2099],5.75 (active),5.53 (active),5.92 (active)
CARVKRPIENAGNASASA [FS-2531],-0.853 (inactive),0.717 (inactive),-0.955 (inactive)
CARSFRRIAGAGNASASA [FS-2804],-0.414 (inactive),-1.36 (inactive),-1.34 (inactive)
CARVKRTHVPAGNASASA [FS-2242],4.22 (active),8.01 (active),3.97 (active)
CASTMCSAHLAGNASASA [HC2506],-0.111 (inactive),1.36,2.15
CADSMEECSQAGNASASA [HC1817],1.19,1.94,0.888 (inactive)
CAEYEVPCHRAGNASASA [HC2449],-0.191 (inactive),0.0222 (inactive),-0.958 (inactive)
CANSSRSKKPAGNASASA [FS-947],-0.794 (inactive),-0.615 (inactive),-1.7 (inactive)
CARSIRDILAAGNASASA [FS-1840],-1.31 (inactive),1.74,2.38
CARVKRNILAAGNASASA [FS-1872],5.27 (active),8.45 (active),8.24 (active)
CACVLRSKRDAGNASASA [FS-406],9.82 (active),8.74 (active),6.13 (active)
CACVSRSKRDAGNASASA [FS-407],13 (active),10.3 (active),7.76 (active)
CAHWSMSKRDAGNASASA [FS-335],-1.15 (inactive),0.288 (inactive),0.917 (inactive)
CASTPCSANLAGNASASA [HC2561],0.829 (inactive),0.852 (inactive),0.011 (inactive)
CADVVTKLPLAGNASASA [HC1459],0.775 (inactive),0.418 (inactive),0.0796 (inactive)
CAPKARRKRYAGNASASA [FS-619],11.3 (active),13.4 (active),11.2 (active)
CARTSRRKRAAGNASASA [FS-1274],10.3 (active),9.52 (active),6.92 (active)
CAFTEAMTRYAGNASASA [HC1540],1.26,-0.149 (inactive),-0.331 (inactive)
CAPLAVMGSSAGNASASA [HC1462],0.481 (inactive),1.18,-0.14 (inactive)
CARTSRRKRYAGNASASA [FS-958],11.4 (active),13.5 (active),9.45 (active)
CAITLPQDAVAGNASASA [HC898],-0.191 (inactive),-0.999 (inactive),-1.58 (inactive)
CAITAYAQQTAGNASASA [HC675],-0.902 (inactive),-0.292 (inactive),-0.928 (inactive)
CAGADTAACGAGNASASA [HC654],-0.934 (inactive),-0.244 (inactive),-0.368 (inactive)
CACGWAGWLLAGNASASA [HC206],0.181 (inactive),-0.831 (inactive),-0.0867 (inactive)
CAENTTPCSGAGNASASA [HC1981],-1.67 (inactive),0.267 (inactive),-0.382 (inactive)
CASAPSLKATAGNASASA [HC1264],-1.75 (inactive),-0.175 (inactive),-1.74 (inactive)
